Data: PubChem BioAssay (NCI)
Compounds without any hit were thinned out: in the full panel of roughly 79,000, 15% have a hit. Values without a mark were called inactive. Calls of active or inactive are those of the source. Cut-off read from the data, not from the text of the source: active = growth inhibition above about 70%; inactive = the rest. Where a SMILES comes first, the peptide text is derived from it.

Key:
[1] = NCI Yeast Anticancer Drug Screen. Data for the rad50 strain (AID 155);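 note: 0% = growth of vehicle-only cultures of the same strain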; details: S. cerevisiae rad50 strain growth inhibition; at 50.0 µM; hits give high values
Summary of the method: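 Relative growth inhibition (compound vs vehicle) was measured in yeast with a defined repair-gene alteration.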

[2] = NCI Yeast Anticancer Drug Screen. Data for the mec2-1 strain (AID 157); details: S. cerevisiae mec2-1 strain, at 50.0 µM, hits give high values
Summary of the method: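 Readout is yeast growth inhibition, normalised to vehicle-treated controls, in the mec2-1 strain exposed to compound.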

[3] = NCI Yeast Anticancer Drug Screen. Data for the sgs1 mgt1 strain (AID 161);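 note: 0% = growth of cultures given vehicle only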; details: S. cerevisiae sgs1 mgt1 strain, at 50.0 µM, hits give high values
Summary of the method: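 Compounds are added to genetically altered yeast, and growth is compared with cultures given vehicle alone to give percent inhibition.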

[4] = NCI Yeast Anticancer Drug Screen. Data for the cln2 rad14 strain (AID 165);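 note: 0% = growth equal to vehicle treated cultures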; details: S. cerevisiae cln2 rad14 strain, at 50.0 µM, hits give high values
Summary of the method: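 Relative to vehicle controls, growth inhibition of compound-treated cln2 rad14 yeast was recorded.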

[5] = NCI Yeast Anticancer Drug Screen. Data for the bub3 strain (AID 167); details: S. cerevisiae bub3 mutant strain, at 50.0 µM, hits give high values
Summary of the method: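 Screening used yeast with an engineered genetic alteration affecting cell cycle control. Compound-exposed cultures were compared with vehicle cultures, and reduced growth was taken as inhibition.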

[6] = NCI Yeast Anticancer Drug Screen. Data for the mlh1 rad18 strain (AID 175); details: S. cerevisiae mlh1 rad18 strain growth inhibition; at 50.0 µM; hits give high values
Summary of the method: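 Test agents were incubated with a yeast strain of defined genotype (DNA damage repair defect). Inhibition of growth was derived by comparison with vehicle-exposed cultures.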

Structure (SMILES) | growth inhibition [1] | growth inhibition [2] | growth inhibition [3] | growth inhibition [4] | growth inhibition [5] | growth inhibition [6]
CCCCCCCCCCCCCCCCCCNC(=O)N1CCCCC1C (stereo not drawn) | 10.2% | -3.9% | -14.7% | -24.1% | -3.9% | 14.3%
CC(C)(C)C(=O)CC(=O)C(C)(C)C.CC(C)(C)C(=O)CC(=O)C(C)(C)C.CC(C)(C)C(=O)CC(=O)C(C)(C)C.[Co] | -10.1% | -8.95% | 21.4% | 16% | -0.6% | 0.15%
CC1COC2(CCCCC2)O1 (stereo not drawn) | -25.2% | -3.45% | -44.1% | -37% | -14.8% | -26.1%
NC(Cc1ccc(CP(=O)(O)O)cc1)C(=O)O (stereo not drawn) | -44.8% | -61.3% | -55.1% | -20% | -27.5% | -70.3%
CCCCCCCCCCCCCCCCCCCCCCCCCCCCCCS(=O)(=O)Cl | 14.7% | 28.1% | 16.9% | 18.8% | 33.9% | -18.9%
NC1=NC(=O)N(C2CC(O)C(COP(=O)(O)O)O2)C(I)C1 (stereo not drawn) | 31.9% | 0% | 12.9% | -28.6% | -0.6% | 13.2%
Cc1n[nH]c(=O)n1-c1cccnc1 | -0.7% | 1.5% | -9% | -12.3% | 3.55% | 3.6%
O=C(Nc1ccccc1Cl)OCCOc1ccccc1 | -3.7% | 10.1% | 11.3% | -19.1% | 17.2% | 14.7%
CC(C)(C)C1=CC(=O)OC1(Cl)C(C)(C)C (stereo not drawn) | -0.65% | 6.8% | -1.05% | 8.8% | 13.8% | -9.05%
Oc1ccccc1C=Nc1ccc2c(ccc3c4ccccc4ccc23)c1 | 51.8% | 39.8% | 28% | -6.65% | 48.1% | 39.8%
O=c1[nH][nH]c(=O)n2c1cc1oc(-c3ccccc3)cc12 | 0.05% | 2.45% | 17.8% | -16.1% | 23% | 22.7%
CCCCCCCCCCCC(=O)NC(=S)Nc1ccc(C(=O)OCC)cc1 | 29.9% | 31.9% | 57.9% | 1.35% | 29.4% | 45.4%
O=C(S)c1ccccc1Br | 1.45% | 0% | 11.6% | -54.9% | -8% | 3.8%
O=C(O)c1cc(=O)[nH]c(SCc2ccccc2)n1 | -9.7% | -20.1% | -28.5% | -30.2% | -20.8% | -5.35%
CCO/C(C)=N/NC(=O)c1n[nH]c2ccccc12 | 4.1% | -1.45% | -10.6% | 0.05% | -11.3% | 12%
O=C1NCCc2c1sc1ccccc21 | -9.95% | 2.45% | -0.95% | 1.5% | -1.05% | -6.9%
CC(=O)Nc1ccc(O)c([N+](=O)[O-])c1 | 3.1% | 3.3% | 3.3% | -36% | -9.15% | -11.4%
O=c1[nH]c(-c2ccccc2)nc2[nH]ncc12 | -3.2% | -11.3% | 23.1% | 9.45% | -7.4% | 6.15%
COc1cccc(Oc2c(O)c3ccc(OC)cc3oc2=O)c1 | 1% | 11.2% | -2.1% | 27.2% | 0.05% | 8.75%

Structure (SMILES) | growth inhibition [1] | growth inhibition [2] | growth inhibition [3] | growth inhibition [4] | growth inhibition [5] | growth inhibition [6]
Fc1c(F)c(F)c(CSc2nc3ccccc3[nH]2)c(F)c1F | -42% | -20.1% | -26.7% | -7.35% | 0.35% | -16.7%
OCc1cc2ccccc2c2c3c(ccc12)OCO3 | 39.9% | 4.6% | 20.7% | -37.9% | -1.05% | 15.9%
CCCCC(Sc1cc(Cl)c(C)cc1S(=O)(=O)Nc1n[nH]c(N)n1)C(=O)OC (stereo not drawn) | -4.85% | -12.3% | 50% | 7% | -18.8% | 5.75%
COC1CCC(/C=C(\C#N)C2CCC(OC)CC2)CC1 (stereo not drawn) | 37.6% | 49.8% | 42.8% | 11.9% | 51.2% | 30%
CN(C)c1c([N+](=O)[O-])cc2[nH]cnc2c1[N+](=O)[O-] | 21.2% | 12.2% | 13.3% | -2.9% | 19.4% | 13.7%
CCCCCC1(C)OCC(c2ccccc2)O1 (stereo not drawn) | -12.8% | -9.45% | -21% | -47% | -13.3% | 21.1%
CCCCN(CCCC)CC(O)c1cc(OC)c2cc(Cl)cc(Cl)c2n1 (stereo not drawn) | 99.5% (active) | 99.8% (active) | 99.8% (active) | 99.3% (active) | 99.2% (active) | 99.7% (active)
CCCC(=O)OCc1ccccc1 | 14.4% | 11.9% | -6.9% | -15.8% | -5.15% | -7.85%
C(#CC[P+](c1ccccc1)(c1ccccc1)c1ccccc1)C[P+](c1ccccc1)(c1ccccc1)c1ccccc1 | -24.1% | -16.4% | 0.2% | 3.55% | -5.4% | -10.4%
CCCC(C)C(=O)OCCOC (stereo not drawn) | 2.85% | -5.3% | -2.95% | -19.1% | 4.45% | 0%
NC(Cc1cnc[nH]1)C(=O)NC(Cc1ccc(O)cc1)C(=O)O (stereo not drawn) (H-His-Tyr-OH; configuration not given here) | 7.6% | -23% | 7.2% | 16.6% | 9.85% | 22%
COC1CCC(O)C(C=Nc2ccccc2)C1 (stereo not drawn) | 4.8% | -1.85% | -11.8% | 4.35% | 8.5% | -18.8%
CCOc1ccc(/C=C2\N=C(c3cccc(Cl)c3)OC2=O)cc1 | 12.2% | 15.3% | 22.1% | 19.6% | 17.2% | 13.7%
CCOC(=O)C1OC1(C)CC (stereo not drawn) | 4.1% | 1% | 10.3% | -5.85% | -5.25% | -21.4%
Cc1ccc(C2=C(Cl)C(=O)C(c3ccc(C)cc3)=C(Cl)C2=O)cc1 | -15.8% | 10.3% | -13.8% | -3.95% | -57.5% | -14.4%
COc1ccc(Cc2cc3c(cc2OC(C)=O)OCO3)cc1 | -4.2% | -10.3% | -5.75% | 8.9% | 38.2% | 7.25%
O=C1C=C(n2ccccc2=O)CCC1 | 8.05% | 2.15% | 11.4% | -29.1% | -1.8% | 0.05%
O=C(O)c1cc(C2CC2)nc2ccccc12 | -1% | 1.6% | 0.55% | -0.95% | -14.6% | 24.6%
CCN(CCO)CC(=O)c1cc(Cl)ccc1OC | -3.85% | 13.6% | 16.2% | -37% | 6.55% | 19.4%
